Data from PubChem BioAssay (NCATS).
Results filed as inconclusive are left out. Calls of active or inactive are those of the source. The call rests on the fitted dose curve; in most records, active means well fitted inhibition curve with a large enough effect; inconclusive means small, poorly fitted or top-dose-only effect; inactive means flat fitted curve, though single readings scatter.
On the % scale 0 is the no-effect control and ±100 the full control effect; potency means the concentration at half of the fitted maximal effect.

What follows are compounds tested against Calcium and integrin-binding protein 1 (Homo sapiens) (UniProt Q99828) (assay: Primary qHTS for Identification of Calcium Integrin Binding Protein 1 (CIB1) Competitor (AID 1508620;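 on activity change, negative = inhibition: GST tagged CIB1 binding a fluorescein labelled alphaIIb integrin peptide tracer; top concentration of the series differs between compounds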)). Details: CIB1-GST / FITC-alphaIIb peptide fluorescence polarization; series mostly up to 114 µM; activity change, negative = inhibition: at the top concentration.
Sequence of Calcium and integrin-binding protein 1 (Homo sapiens) (Q99828 whole entry, looked up): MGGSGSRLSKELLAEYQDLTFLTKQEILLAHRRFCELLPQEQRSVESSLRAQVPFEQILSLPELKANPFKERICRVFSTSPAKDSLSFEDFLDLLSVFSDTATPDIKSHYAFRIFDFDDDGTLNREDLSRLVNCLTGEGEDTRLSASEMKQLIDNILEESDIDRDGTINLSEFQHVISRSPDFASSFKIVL
Outline: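 CIB1-GST (1 uM final) and compound incubated 15 min at room temperature before adding FITC-alphaIIb peptide tracer (100 nM final). Competition for binding read by fluorescence polarization (ex 480, em 540) after another 15 min at room temperature.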
With `Cc1ccnc(NC(=S)NCCN(C)c2cccc(C(F)(F)F)c2)c1` the “activity change, negative = inhibition” value was -4.66% (inactive). For `O=C1Nc2cc(Cl)ccc2/C1=C\c1cc(Cl)c(O)c(Cl)c1`, the “activity change, negative = inhibition” value was 15.5% (inactive). `S=C(NCCCc1cnc[nH]1)NCCCN(Cc1ccc(Cl)cc1)c1ccc(Br)cn1` was tested, and the “activity change, negative = inhibition” value was -8.46% (inactive). `Cc1cnc(-c2ccccc2C2CC2)nc1NCc1ccc(-c2cccnc2)cc1` was tested, and the “activity change, negative = inhibition” value was 1.28% (inactive). For `C=CCNc1oc(-c2cccc(Cl)c2)nc1C#N`, the “activity change, negative = inhibition” value was -19.5% (inactive). In the case of `O=C1CCc2cc(S(=O)(=O)Nc3ccc(Cl)c(Cl)c3)c(F)cc2N1`, the Potency is reported as “inactive”. `COc1ccc(C2Nc3ccccc3C(=O)N2Cc2ccco2)cc1` (centres undefined) was tested, and the “activity change, negative = inhibition” value was -5.79% (inactive). `Cn1nnnc1Sc1ncnc2scc(-c3ccccc3C#N)c12` was tested, and the “activity change, negative = inhibition” value was 0.531% (inactive). With `Nc1ccc2c(c1)S(=O)(=O)NC2=O` the “activity change, negative = inhibition” value was -7.25% (inactive). `Cc1cccc(-n2cnc3cc(C(=O)N4CCCC(C(F)(F)F)C4)ccc32)c1` (centres undefined) was tested, and the “activity change, negative = inhibition” value was -0.102% (inactive). For `COc1ccc(NS(=O)(=O)c2ccc3c(c2)CCC(=O)N3)cc1`, the “activity change, negative = inhibition” value was 7.41% (inactive). In the case of `O=[N+]([O-])c1ccccc1S(=O)(=O)N1CCN(S(=O)(=O)c2ccc3c(c2)OCCO3)CC1`, the “activity change, negative = inhibition” value is reported as 0.26% (inactive). For `Cc1cc(C)nc(NC(=S)N2CCN(c3cncs3)CC2)c1`, the “activity change, negative = inhibition” value was -11.2% (inactive). In the case of `O=C(NCCc1nc2ccccc2n1CCO)C1CCCCC1`, the “activity change, negative = inhibition” value is reported as -1.39% (inactive). With `CCOC(=O)c1ccc(-n2cnc3cc(C(=O)N4CCCCC4)ccc32)cc1` the “activity change, negative = inhibition” value was 2.92% (inactive). `Cc1ccc(NS(=O)(=O)c2cccc(C(=O)O)c2)cc1C` was tested, and the “activity change, negative = inhibition” value was -1.51% (inactive). For `CC(=O)Nc1sc2c(c1-c1ccccc1)CCN(C(=O)OC(C)(C)C)C2`, the “activity change, negative = inhibition” value was 7.21% (inactive). For `Cc1ccc(NS(=O)(=O)c2cc3c(cc2N(C)CCN(C)C)NC(=O)CC3)cc1C`, the “activity change, negative = inhibition” value was 3.27% (inactive). `NC(=O)C1CCN(c2nc(-c3ccc(OCc4ccccc4)cc3)cs2)CC1` was tested, and the “activity change, negative = inhibition” value was -4.3% (inactive). In the case of `CCN(Cc1cccs1)c1ncnc2ccc(-c3ccc4c(c3)OCO4)cc12`, the Potency is reported as “inactive”. In the case of `CCOC(=O)C1CCN(C(=O)C2(NC(=O)Nc3ccccc3Cl)CCC2)CC1`, the “activity change, negative = inhibition” value is reported as -2.76% (inactive). In the case of `COc1ccc(OC)c(C2=Nn3c(nnc3-c3ccccc3OC)SC2)c1`, the “activity change, negative = inhibition” value is reported as 6.28% (inactive). In the case of `COc1ccc(-c2nnc3n2N=C(c2cccc(OC)c2)CS3)cc1`, the “activity change, negative = inhibition” value is reported as 0.504% (inactive). `Cc1cc(C)nc(NC(=S)N2CCN(c3nsc4ccccc34)CC2)c1` was tested, and the “activity change, negative = inhibition” value was -11.9% (inactive). For `Cc1cnc(-c2ccccc2C(F)F)nc1NCc1ccc(-n2ccnn2)cc1`, the “activity change, negative = inhibition” value was 4.72% (inactive). In the case of `NC(=O)C1CCN(c2nc(-c3cccnc3)cs2)CC1`, the “activity change, negative = inhibition” value is reported as -3.29% (inactive). `O=S(=O)(c1ccc(F)cc1)N1CCN(S(=O)(=O)c2ccc3c(c2)OCCO3)CC1` was tested, and the “activity change, negative = inhibition” value was 4.69% (inactive). In the case of `COc1cccc(Cn2ncc3c4sc(C)cc4n(C)c3c2=O)c1`, the “activity change, negative = inhibition” value is reported as -1.53% (inactive). `CN1CCc2ccc3c4c2[C@]1(C)Cc1cccc(c1-4)OCO3` was tested, and the Potency was 39.8 µM (active). `O=C(Nc1ccc2ccccc2c1)Nc1nnc(-c2ccccc2Cl)s1` was tested, and the “activity change, negative = inhibition” value was 9.84% (inactive). `CC(C)Oc1cccc(-c2cnc(N3CCC(C(N)=O)CC3)s2)c1` was tested, and the “activity change, negative = inhibition” value was 1.76% (inactive). With `Cc1ccc(NS(=O)(=O)c2cc3c(cc2C)NC(=O)CO3)cc1C` the “activity change, negative = inhibition” value was 0.574% (inactive). For `CCN(CC)C(=O)COC(=O)c1ccc(S(C)(=O)=O)c([N+](=O)[O-])c1`, the “activity change, negative = inhibition” value was -6.92% (inactive). With `Brc1ccc(-c2csc(N3CCC(c4nn[nH]n4)CC3)n2)cc1` the “activity change, negative = inhibition” value was -17.9% (inactive). For `COc1ccc(-c2ccc3ncnc(NCc4cccs4)c3c2)cc1`, the “activity change, negative = inhibition” value was -0.374% (inactive). In the case of `c1ccc(CN(Cc2ccccc2)Cc2nnc(-c3cc4ccccc4[nH]3)s2)cc1`, the “activity change, negative = inhibition” value is reported as 1.52% (inactive). In the case of `Cc1cc(C)nc(NC(=S)N2CCN(c3ccc(Cl)cc3S(C)(=O)=O)CC2)c1`, the “activity change, negative = inhibition” value is reported as -2.12% (inactive). For `COc1ccc(C2Nc3ccccc3C(=O)N2Cc2ccccn2)cc1COc1c(C)cccc1C` (centres undefined), the “activity change, negative = inhibition” value was -3.34% (inactive). `CC(=O)Nc1sc2c(c1C(O)c1nc3ccccc3s1)CCN(C(C)C)C2` (centres undefined) was tested, and the “activity change, negative = inhibition” value was -1.12% (inactive).
